# High-throughput results: PubChem BioAssay, National Center for Advancing Translational Sciences (NCATS)
# IL1B secr inh = qHTS for Inhibitors of Inflammasome Signaling: IL-1-beta AlphaLISA Primary Screen; THP-1 LPS/ATP IL-1B secretion, AlphaLISA, 16 h; active compounds read low; actives 4.7% (n = 360,000); activity change, % at 57.5 µM; AID 743279, 2014; in the data active = activity change below about -50%; inconclusive = mostly about -30% to -49%
#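 Secreted IL-1B measured by AlphaLISA bead assay after 16 h compound exposure of THP-1 cells; compounds (final up to 57.5 uM) added 1 h before LPS (250 ng/mL) and ATP (1.25 mM) stimulation; lower signal means less secretion.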
# ELG1 repair inh = qHTS screen for small molecules that inhibit ELG1-dependent DNA repair in human embryonic kidney (HEK293T) cells expressing luciferase-tagged ELG1 | HEK293T ELG1-luciferase reporter, luminescence, 16 h; DNA damage induced by 5-fluorouridine | Potency, µM (titrated, usually from 46.1 µM), for inactives: at the highest dose activity change, negative = inhibition, hits mostly inhibitors | actives 2.3% (n = 330,000) | AID 504467, 2011; note: potency is the fitted concentration of half-maximal effect; nearly all actives have a fitted effect of over 55% in size
#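 In this reporter screen, reduction of luminescence relative to DMSO vehicle indicated activity. Compounds and 5-fluorouridine were added together to 2,000 cells per well, incubated for 16 hr at 37 °C, then developed with ONE-Glo.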
# DT40 TDP1 CPT = qHTS for Inhibitors of human tyrosyl-DNA phosphodiesterase 1 (TDP1): qHTS in cells in presence of CPT; actives 12% (n = 420,000); chicken DT40 Tdp1-/-;hTDP1 cells + 20 nM CPT, ATP luminescence, 48 h; Potency, µM (highest dose often 46.2 µM), inactives show at the highest dose activity change, negative = growth inhibition, hits mostly inhibitors; note: potency is the fitted concentration of half-maximal effect; nearly all actives have a fitted effect of over 55% in size
#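 Cell growth measured by CellTiter-Glo luminescence after a minimum 48 h, 37 C compound exposure with 20 nM CPT in Tdp1-knockout DT40 cells stably expressing hTDP1, seeded 400/well; qHTS titration format.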
# TDP1 inh = qHTS Assay for Inhibitors of Tyrosyl-DNA Phosphodiesterase (TDP1); recombinant TDP1, AlphaScreen DNA substrate cleavage; AID 485290, 2010; Potency, µM (highest dose often 130 µM), for inactives: at the top dose activity change, negative = inhibition, actives largely listed as inhibitors; actives 0.28% (n = 350,000); Tyrosyl-DNA phosphodiesterase 1 (Homo sapiens), Q9NUW8; note: potency is the fitted concentration of half-maximal effect; nearly all actives have a fitted effect of over 40% in size
# Target sequence (Q9NUW8 whole entry, looked up): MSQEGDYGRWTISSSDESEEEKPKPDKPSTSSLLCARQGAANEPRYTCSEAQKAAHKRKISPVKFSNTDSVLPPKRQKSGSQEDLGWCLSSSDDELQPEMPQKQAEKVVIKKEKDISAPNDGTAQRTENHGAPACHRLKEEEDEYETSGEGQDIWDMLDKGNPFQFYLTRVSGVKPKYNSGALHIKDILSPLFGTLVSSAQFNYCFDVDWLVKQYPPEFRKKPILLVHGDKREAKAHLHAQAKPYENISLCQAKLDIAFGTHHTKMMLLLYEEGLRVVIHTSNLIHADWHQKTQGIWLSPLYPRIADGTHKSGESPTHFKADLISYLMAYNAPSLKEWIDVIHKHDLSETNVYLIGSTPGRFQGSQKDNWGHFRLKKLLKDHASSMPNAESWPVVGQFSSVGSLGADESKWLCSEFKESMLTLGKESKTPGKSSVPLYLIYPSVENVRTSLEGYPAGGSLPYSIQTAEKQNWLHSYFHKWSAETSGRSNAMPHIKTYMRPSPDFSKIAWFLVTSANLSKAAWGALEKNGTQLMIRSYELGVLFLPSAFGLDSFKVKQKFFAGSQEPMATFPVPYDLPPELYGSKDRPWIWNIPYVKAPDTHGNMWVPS
#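 Tdp1 1 nM final; 15 min RT w/ cpd; substrate 15 nM, 5 min; beads 10 ug/ml, 10 min; AlphaScreen read. Neg ctrl: no enzyme.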
# DT40 TDP1 no CPT = qHTS for Inhibitors of human tyrosyl-DNA phosphodiesterase 1 (TDP1): qHTS in cells in absence of CPT; AID 686978, 2013; Potency, µM (titrated, usually from 46.2 µM), for the others: top-dose activity change, negative = growth inhibition, actives largely listed as inhibitors; DT40 Tdp1-/- hTDP1 cells, no CPT, ATP luminescence, 48 h; actives 15% (n = 420,000); note: potency is the fitted concentration of half-maximal effect; nearly all actives have a fitted effect of over 55% in size
#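 Chicken DT40 Tdp1-/- cells complemented with human TDP1, screened without camptothecin (DMSO vehicle only), 400 cells/well. Compounds pin-transferred, cells incubated at 37 °C for at least 48 hr. Growth read as ATP-dependent luminescence (CellTiter-Glo, 30 min at RT).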
# Giardia killer = Small Molecules that selectively kill Giardia lamblia: qHTS. actives 0.15% (n = 340,000). activity change, % at 7.66 µM, hits read low. AID 540267, 2011. Giardia lamblia trophozoite viability; in the data active = activity change below about -80%; inconclusive = between about -30% and that limit;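 note: parasites exposed to compound for two days anaerobically before the ATP read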
#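 ATP-content bioluminescence gauges trophozoite survival. Cells (100/well) receive compound and incubate anaerobically for 48 hrs at 37 deg C; detection reagent follows for 15-30 min at room temperature.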
# * hit, by the source's call; ? = inconclusive; / = no result given; [ ] = another dose, or the depositor's remark. In the library only some 19% were active in any assay of this set; here they are far more common. Unless noted, calls come from the whole dose curve; as a rule, active = well fitted curve in the direction sought with a large enough effect; inconclusive = small, poorly fitted or top-dose-only effect, or another doubt; inactive = no such curve, though single readings can be large; an effect the other way counts as inactive or inconclusive. % is set by controls: 0 for no effect and ±100 for the full control effect.
SMILES,IL1B secr inh,ELG1 repair inh,DT40 TDP1 CPT,TDP1 inh,DT40 TDP1 no CPT,Giardia killer
Cc1ncc2c(c1CNC(=O)c1ccc3c(c1)OCO3)CCN(C(=O)/C=C/c1ccc(Cl)cc1)C2,/,/,-8.6%[9.04 µM],/,-27.1%,/
COc1ccc(/C=C/C(=O)C2(O)CCCCC2)cc1,-92.4*,?,?,/,?,-8.7
Cn1c(CCNC(=O)c2ccccc2)nc2cc(NC(=O)C3CCCCC3)ccc21,13.3,?,?,0.7%,?,18.7
CC(C)c1nc2sc3c(=S)nc[nH]c3c2c2c1CCC2,41.3,-1.4%,?,-2.8%,23.1µM*,-27.9
C=C(C)COc1ccc2c(C)c(CC(=O)N3C[C@H]4C[C@@H](C3)c3cccc(=O)n3C4)c(=O)oc2c1C,-7.9,-21.4%,14.6µM*,/,18.4µM*,16.8
COCCN(CC(=O)NCC1CCCO1)C(=O)CCC(=O)Nc1ccccn1 (stereo not given),-8.6,1.5%,13µM*,3.6%,23.1µM*,-5.6
Cc1nc2ccc(NC(=O)c3ccc(S(=O)(=O)N4CCOCC4)cc3)cc2s1,-12.5,9.2µM*,-3.2%,5.1%,-21.0%,10.9
COc1ccc(/C=C/c2cc(C(F)(F)F)[nH]c(=O)n2)cc1OC,-95.7*,3.1%,-5.7%,5.6%,-20.6%,-17.7
COc1ccc(C(=O)NCc2nnc(SCC(=O)c3ccc(F)cc3)n2C)cc1OC,1.6,1.2%,-16.1%,5.3%,-24.2%,-3.6
COc1ccc(NCc2ccccc2[N+](=O)[O-])cc1OC,-1.3,-17.1%,16.4µM*,7.9%,16.4µM*,8.7
CCCn1c(NC(=O)C2COc3ccccc3O2)nc2ccccc21 (stereo not given),5.0,8.6%,18.4µM*,1.1%,18.4µM*,3.1
Cc1ccc(C(=O)Nc2cccnc2)cc1S(=O)(=O)N1CCCCCC1,0.0,-6.8%,?,5.0%,?,9.2
Clc1cccc(Cl)c1Cn1cnc2c(N3CCCCCC3)ncnc21,-73.8*,?,18.4µM*,4.4%,10µM*,18.4
COc1cc(OC)cc(C(=O)Nc2cccc(N3CCCC3)c2)c1,-4.1,?,?,2.2%,?,2.3
O=C(Nc1cccc(F)c1)C1CCN(c2nc3ccccc3nc2C(F)(F)F)CC1,/,/,18.4µM*,2.6%,16.4µM*,/
O=C(C1=C[C@H](c2csc3ccccc23)C[C@H](OCCCCO)O1)N1CCN(Cc2ccccc2)CC1,-6.0,1.6%,25.9µM*,0.0%,?,-1.1
COc1cccc(CN2CCCC(c3nc(C)ncc3-c3ccc(F)cc3)C2)c1OC (stereo not given),/,/,?,/,20.6µM*,/
COC(=O)CNc1nc(-c2cccnc2)nc2ccccc12,-2.7,-11.2%,-27.2%,4.2%,-5.9%,-11.2
CCC(C)(C(=O)NC1CCCCC1)N(C(=O)CNC(=O)c1ccccc1)c1c(C)n(C)n(-c2ccccc2)c1=O (stereo not given),11.7,-4.9%,-1.5%,0.0%,-2.7%,4.4
CCNC(=S)N/N=C/c1ccc(OCC(=O)Nc2ccc(OC)cc2)c(OC)c1,-1.8,?,?,5.8%,?,8.1
CSc1nc(-c2ccc(Cl)cc2)nc(N)c1C#N,32.3,0.0%,-2.1%,/,-0.2%,-21.3
CCCC(=O)NC(c1cccs1)c1cc([N+](=O)[O-])c2cccnc2c1O (stereo not given),?,-16.9%,23.1µM*,6.5%,13µM*,15.9
CC(=O)Nc1nn(C)c2nc3cc(C)ccc3cc12,-0.8,-0.4%,?,1.0%,?,-24.5
CCC(C)C(NC(=O)OC(C)(C)C)C(=O)NC1COC2CC(n3ccc(=O)[nH]c3=O)OC12 (stereo not given),/,/,/,6.2%,/,27.8
C=CCn1c(=O)[nH]c2cc(C(=O)N3CCN(c4ccc(C(C)=O)cc4)CC3)ccc2c1=O,-6.8,18.4µM*,20.6µM*,-7.9%,16.4µM*,-3.2
SMILES,IL1B secr inh,ELG1 repair inh,DT40 TDP1 CPT,TDP1 inh,DT40 TDP1 no CPT,Giardia killer
Cc1ccc(SCC(=O)Nc2ccc(N3CCN(C)CC3)c(F)c2)cc1,10.9,?,?,1.0%,20.6µM*,-12.0
CCc1cccc(C)c1NC(=O)CN1C(=O)c2ccccc2Sc2ncccc21,/,/,?,5.1%,?,/
CC(=O)CCc1ccc(Oc2nc(-c3cccnc3)nc3ccccc23)cc1,?,?,?,1.2%,?,-7.3
CCc1ccc(NCc2cc3cc4c(cc3n(CC(=O)Nc3cccc(OC)c3)c2=O)OCO4)cc1,/,/,/,5.6%,/,/
CC(CNC(=O)Cn1c(-c2cccs2)cc2ccccc21)c1ccccc1 (stereo not given),/,/,20.6µM*,2.5%,?,/
Cc1cccc(C(=O)N2CCC(=O)N([C@H](COCc3cccc(C(F)(F)F)c3)Cc3ccccc3)CC2)c1,-1.2,/,?,6.1%,16.4µM*,/
CC1CCN(C(=O)C2CCCN(c3ncnc4c3nc3n4CCCCC3)C2)CC1 (stereo not given),13.9,-21.1%,?,2.8%,?,-11.3
COc1ccc(-c2nc(CSc3nncn4c3cc3occc34)c(C)o2)cc1,/,/,16.4µM*,2.6%,23.1µM*,/
OCCCc1cn(CC2CCCCC2)nn1,-1.8,-0.5%,-15.2%,/,-1.4%,7.5
CC(Cc1cccs1)NC(=S)Nc1ccc(Cl)c(Cl)c1 (stereo not given),-95.3*,14.2%,20.6µM*,-5.5%,?,18.1
CCCn1c(NC(=O)CCNC(=O)c2ccccc2Cl)nc2ccccc21,-17.3,20.6µM*,?,1.7%,?,9.6
COc1ccccc1C(=Cc1ccc([N+](=O)[O-])cc1)C(=O)O,8.9,/,3.9%,/,6.1%,/
Nc1nc(CN2CCN(c3ccccc3F)CC2)nc(Nc2ccc3c(c2)OCCO3)n1,11.7,23.1µM*,?,5.2%,?,-1.6
CCc1ccc(CNC(=O)C(CC)n2nc(C)c3c(C)n(-c4ccccc4)nc3c2=O)cc1 (stereo not given),/,/,23.1µM*,5.6%,16.4µM*,/
CCOc1ccc(CNS(=O)(=O)c2ccc(-c3coc(C)n3)cc2)cc1OC,/,/,7.31µM*,8.8%,14.6µM*,/
CC(=O)OC(C(=O)NC1CCCCC1)c1ccc(Cl)c(Cl)c1 (stereo not given),-4.2,-3.3%,-17.2%,0.0%,0.7%,12.8
CN=c1sc(C(=O)Nc2ccccc2)c(C)n1C,27.1,26.2%,-1.3%,5.7%,?,11.0
CN(Cc1ccccc1)C(=O)COC(=O)/C=C/c1ccco1,-6.2,1.9%,2.8%,39.8µM*,-13.0%,-11.2
